The values below come from PubChem BioAssay AID1362 (SRMLSC, 2008).

The nature of the experiment: growth inhibition of WT strain, primary screen, mitochondrial fusion inhibitor project, WT and mutant strains, chemical genetic (AID 1362). The conditions noted are these: mitochondrial fusion phenotypic screen, at 10 µM.
[1] abbreviates: WT strain, growth inhibition, stronger effect = higher value.

The whole screen tested about 190,000 compounds, of which about 4,000 (2.1%) were called active. Rule as the data show it: active = inhibition above about 58%; inactive = the rest, inconclusive results apart; tested in S. cerevisiae. The full list was thinned out, with actives kept by preference.

In general, inhibition refers to the relative decrease from the control value, in per cent. In the case of `CO/N=C/c1cn(-c2ccc(Cl)cc2)nn1`, the inhibition was -5.72% (inactive) under setting [1] and -2.58% (mutant strain inhibition).

Consider `Cc1ccc(Cl)cc1NC(=O)C1CCN(S(C)(=O)=O)CC1`, for which the inhibition is, setting by setting: under setting [1], -9.34% (inactive); (mutant strain inhibition) -12.3%.

As for `CCOC(=O)C(C)Sc1nc2ccccc2c(=O)n1CC1CCCCC1` (stereo not given), the inhibition is, setting by setting: under setting [1], 21.8% (inactive); (mutant strain inhibition) -3.67%.

Consider `N=C(N)SCc1cccc2ccccc12`, for which the inhibition is, setting by setting: under setting [1], 41% (inactive); (mutant strain inhibition) 10.9%.

In the case of `CCCCc1nnc(NC(=O)CSc2nc(N)cc(=O)[nH]2)s1`, the inhibition reads like this: under setting [1], -9.03% (inactive); (mutant strain inhibition) -14.2%.

Regarding `O=C(OCC(=O)N1CCOCC1)c1ccc(N2CCOCC2)c([N+](=O)[O-])c1`, the inhibition under setting [1] is -7.83% (inactive) and the inhibition (mutant strain inhibition) turned out to be -1.16%.

Regarding `CCc1ccc(-c2nn(-c3ccccc3)cc2CSC(=N)N)cc1`, the inhibition is 90.2% (active) under setting [1] and 35.6% (mutant strain inhibition).

As for `O=C(NCCc1c[nH]c2ccccc12)c1cc2ccccc2oc1=O`, the inhibition is, setting by setting: under setting [1], 15.8% (inactive); (mutant strain inhibition) -4.03%.

As to `Cc1ccc(CN(Cc2cccnc2)C(=S)Nc2cc(Cl)ccc2C)cc1`, the inhibition under setting [1] was 65.8% (active) and the inhibition (mutant strain inhibition) turned out to be 29.6%.

As to `COc1cc(Cl)c(C)cc1NC(=O)CSc1nnc(-c2ccco2)n1CC(C)C`, the inhibition was 63.4% (active) under setting [1] and 39.5% (mutant strain inhibition).

For the compound `CCOC(=O)C1(Cc2cccc(OC)c2)CCN(Cc2csc(C(C)=O)c2)CC1`, the inhibition is, setting by setting: under setting [1], 25.6% (inactive); (mutant strain inhibition) 25%.

As for `N#C/C(=C(\O)C(F)(F)F)c1nnc2n1CCCCC2`, the inhibition was 22% (inactive) under setting [1] and 13.5% (mutant strain inhibition).

Take `COc1ccc(C2CC(c3cccs3)=NN2c2ccc(F)cc2)cc1OC` (stereo not given): the inhibition reads like this: under setting [1], 30.3% (inactive); (mutant strain inhibition) 11.7%.

On to `COc1ccc(-c2onc(C)c2-c2ccc3c(c2)OCCO3)c(O)c1`, for which the inhibition was 21.9% (inactive) under setting [1] and -8.53% (mutant strain inhibition).

On to `CCN1CCN(CC(=O)c2cc(OC)c(OC)c(OC)c2)CC1`, for which the inhibition by setting is: under setting [1], -2.06% (inactive); (mutant strain inhibition) -0.71%.

As for `CN(c1cccc(NC(=O)Nc2ccc(Cl)cc2)c1)S(C)(=O)=O`, the inhibition under setting [1] was 96.2% (active) and the inhibition (mutant strain inhibition) turned out to be -6.73%.

For the compound `O=C(CSc1nnc(-c2cccs2)n1Cc1ccccc1)N1CCc2ccccc2C1`, the inhibition reads like this: under setting [1], 70.4% (active); (mutant strain inhibition) 40.2%.

Turning to `Cc1nc(-c2ccc(Cl)cc2)sc1C(=O)CBr`, the inhibition is 29.8% (inactive) under setting [1] and 16% (mutant strain inhibition).

On to `COc1ccc(N2CCN(c3ccc([N+](=O)[O-])nc3)CC2)cc1`, for which the inhibition is 15.8% (inactive) under setting [1] and 8.11% (mutant strain inhibition).

Take `CC(/C=C/c1ccccc1)=N\NC(=O)C1CC1(C)c1ccccc1` (stereo not given): the inhibition is, setting by setting: under setting [1], 71.7% (active); (mutant strain inhibition) 59.3%.

With `Cc1ccc(SCCC(=O)OCC(=O)Nc2ncc(Cl)cc2Cl)cc1`, the inhibition was 2.29% (inactive) under setting [1] and 2.8% (mutant strain inhibition).

`O=C(Nc1cccc(S(=O)(=O)Nc2ccc(Cl)cc2)c1)c1ccc2c(c1)OCCO2`: the inhibition is, setting by setting: under setting [1], 63.7% (active); (mutant strain inhibition) 29.9%.

For the compound `Cc1cc(C)c2[nH]c(=O)c(CN(Cc3ccccc3)C(=S)NCCCN(C)C)cc2c1`, the inhibition by setting is: under setting [1], -2.4% (inactive); (mutant strain inhibition) 16.4%.

As for `COc1cccc(CC2(CO)CCN(Cc3cnc(-c4cccc(C)c4)nc3)CC2)c1`, the inhibition by setting is: under setting [1], -0.71% (inactive); (mutant strain inhibition) -25.4%.

As for `CCOc1ccc(C2c3[nH]c4ccccc4c3CCN2Cc2cn(CC)nc2C)cc1` (stereo not given), the inhibition reads like this: under setting [1], 36% (inactive); (mutant strain inhibition) 39.9%.

For the compound `CCOC(=O)C1(Cc2cccc(OC)c2)CCN(C(C)CC(C)(C)O)CC1` (stereo not given), the inhibition runs as follows: under setting [1], -0.94% (inactive); (mutant strain inhibition) 20.1%.

Consider `O=C(N/N=C/C=C/c1ccccc1)C1CC1(c1ccccc1)c1ccccc1` (stereo not given), for which the inhibition by setting is: under setting [1], 17.1% (inactive); (mutant strain inhibition) -3.76%.

With `CC(C)c1nc(CNC(=O)CC2C(=O)NCCN2Cc2ccoc2)cs1` (stereo not given), the inhibition is, setting by setting: under setting [1], 1.8% (inactive); (mutant strain inhibition) 0.76%.

For the compound `Cc1nc(SCC(=O)Nc2cc(C)on2)c2c3c(sc2n1)CCCC3`, the inhibition by setting is: under setting [1], 21.1% (inactive); (mutant strain inhibition) 31.1%.

Turning to `CCOCCCn1c(NN)nc2ccccc2c1=O`, the inhibition under setting [1] was 4.28% (inactive) and the inhibition (mutant strain inhibition) was 1.61%.

For `CN(CCc1cn[nH]c1)C(=O)CC1C(=O)NCCN1Cc1cccc(Oc2ccccc2)c1` (stereo not given), the inhibition was 0.86% (inactive) under setting [1] and 0.64% (mutant strain inhibition).

Regarding `CCC1(C)Cc2c(sc3[nH]c(=S)n(Cc4ccccc4)c(=O)c23)CO1` (stereo not given), the inhibition runs as follows: under setting [1], 71% (active); (mutant strain inhibition) -13.6%.

As for `O=C(CCCn1c(SCC(=O)c2ccc(F)cc2)nc2ccccc2c1=O)NCc1ccco1`, the inhibition under setting [1] is 7.88% (inactive) and the inhibition (mutant strain inhibition) was 15.5%.

With `Brc1ccc2nc(N3CCCC3)sc2c1`, the inhibition was 14.9% (inactive) under setting [1] and 19.6% (mutant strain inhibition).

`Cc1coc(C)c1C(=O)CC1(O)C(=O)N(C)c2ccc(Cl)cc21` (stereo not given): the inhibition was 5.13% (inactive) under setting [1] and 0.33% (mutant strain inhibition).

As to `N#CCCN(CCC#N)c1nnc(-c2ccccc2)s1`, the inhibition under setting [1] was 73.6% (active) and the inhibition (mutant strain inhibition) was -2.41%.

In the case of `CCOc1cc(CNn2c(C)nnc2SCC(=O)NC(C)(C)C)ccc1OCC(=O)NC(C)(C)C`, the inhibition was -19.6% (inactive) under setting [1] and 0.2% (mutant strain inhibition).

Turning to `O=C(c1ccc2c(c1)OCO2)N1CCN(C(=O)c2ccco2)CC1`, the inhibition under setting [1] is -13.2% (inactive) and the inhibition (mutant strain inhibition) stood at -33.3%.

With `COC(=O)C1=C(C)NC(=O)/C1=C/c1ccc(CNS(=O)(=O)c2ccc(C)cc2)o1`, the inhibition is -8.5% (inactive) under setting [1] and 0.18% (mutant strain inhibition).

Regarding `Cc1ccc(NC(=O)CSc2nnc(-c3cnccn3)n2Cc2ccco2)cc1C`, the inhibition by setting is: under setting [1], -14.2% (inactive); (mutant strain inhibition) -7.75%.

As for `Cc1nc(N2CCN(c3ccccn3)CC2)c2c(C)c(C(=O)Nc3ccc(F)cc3)sc2n1`, the inhibition is, setting by setting: under setting [1], 38.7% (inactive); (mutant strain inhibition) 11.3%.

As for `Cc1ccccc1NC(=O)c1ccccc1`, the inhibition is, setting by setting: under setting [1], -1% (inactive); (mutant strain inhibition) -29.4%.

Take `COC(=O)C1=C(C)N(c2ccc(Br)cc2)C(=O)/C1=C\c1ccco1`: the inhibition under setting [1] is 13.1% (inactive) and the inhibition (mutant strain inhibition) turned out to be 8.54%.

For `CCOc1cc(N2CCOCC2)c(OCC)cc1NC(=O)c1cc(C)nc2ccccc12`, the inhibition was -14.2% (inactive) under setting [1] and -29.4% (mutant strain inhibition).

Consider `CCC(C)(C)c1ccc(Oc2ccc(NC(=O)COC(=O)C3=COCCO3)cc2)cc1`, for which the inhibition by setting is: under setting [1], 60.5% (active); (mutant strain inhibition) 33.7%.

Turning to `CCC(C)(C)NC(=O)CN(C(=O)CCC(=O)Nc1cc(C)ccn1)c1ccc2c(c1)OCCO2`, the inhibition reads like this: under setting [1], 3.35% (inactive); (mutant strain inhibition) -3.2%.

As to `NC(=O)c1ccc(NC(=O)COC(=O)c2c3c(nc4ccccc24)/C(=C\c2ccc4c(c2)OCO4)CCC3)cc1`, the inhibition runs as follows: under setting [1], 62.3% (active); (mutant strain inhibition) -2.13%.

For `CC(=O)N(CCCN(C)C)c1nc2ccc(C)cc2s1`, the inhibition runs as follows: under setting [1], -12.7% (inactive); (mutant strain inhibition) -0.04%.

Consider `Cc1cccc(N2CCN(C(=O)c3ccccc3NC(=O)C3CCCCC3C(=O)O)CC2)c1` (stereo not given), for which the inhibition by setting is: under setting [1], -3.08% (inactive); (mutant strain inhibition) -3.64%.

For `O=C(Nc1ccccc1Cl)c1ccc2nsnc2c1`, the inhibition under setting [1] was -2.83% (inactive) and the inhibition (mutant strain inhibition) came to -10.8%.

For the compound `COc1ccc(CNC(=O)CN2CCC(n3nnc4cc(F)ccc43)CC2)cc1`, the inhibition under setting [1] is 3.98% (inactive) and the inhibition (mutant strain inhibition) was -18.3%.

In the case of `CCCSc1nc(NCc2ccco2)c2c3c(sc2n1)COC(C)(CC)C3` (stereo not given), the inhibition is 58.6% (active) under setting [1] and 41.2% (mutant strain inhibition).

Consider `CCC(=O)Nc1cc(C(F)(F)F)ccc1N1CCCC1`, for which the inhibition reads like this: under setting [1], -15.6% (inactive); (mutant strain inhibition) 12.5%.

Take `NS(=O)(=O)c1ccc(NC(=O)COC(=O)c2c3c(nc4ccccc24)/C(=C\c2ccc4c(c2)OCO4)CCC3)cc1`: the inhibition was 17.8% (inactive) under setting [1] and -3.76% (mutant strain inhibition).

For `CN(C)c1ccc(C=NCCc2ccc(S(N)(=O)=O)cc2)cc1`, the inhibition reads like this: under setting [1], -3.5% (inactive); (mutant strain inhibition) -12.7%.
